About 6,400 (1.6%) of roughly 410,000 compounds were called active. A call without a number means that no potency is given here. Another 20% or so got no clear call; they are omitted. This excerpt belongs to a sample that is enriched for actives. A number with no mark means an inactive call. The call rests on the fitted dose curve; in most records, active means well fitted inhibition curve with a large enough effect; inconclusive means small, poorly fitted or top-dose-only effect; inactive means no such curve, though single readings can be large or run the other way.
Potency means the concentration at half of the fitted maximal effect.

Glucagon-like peptide 1 receptor (Homo sapiens), sequence (P43220 whole entry, looked up): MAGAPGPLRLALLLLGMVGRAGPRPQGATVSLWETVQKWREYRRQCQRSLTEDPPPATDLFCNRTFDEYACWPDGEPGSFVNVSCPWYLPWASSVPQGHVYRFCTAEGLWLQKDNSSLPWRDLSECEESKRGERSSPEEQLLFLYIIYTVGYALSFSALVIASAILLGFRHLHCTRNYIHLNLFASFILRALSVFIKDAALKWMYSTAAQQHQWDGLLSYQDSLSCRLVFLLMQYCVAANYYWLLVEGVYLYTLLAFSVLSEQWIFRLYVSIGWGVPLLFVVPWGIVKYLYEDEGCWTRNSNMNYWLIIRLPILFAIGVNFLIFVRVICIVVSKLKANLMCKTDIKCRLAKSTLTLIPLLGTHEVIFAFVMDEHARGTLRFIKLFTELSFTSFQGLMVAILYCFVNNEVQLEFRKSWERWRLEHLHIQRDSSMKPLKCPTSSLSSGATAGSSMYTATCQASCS

For this experiment, the target named is Glucagon-like peptide 1 receptor (Homo sapiens) (UniProt P43220). Kind of experiment: qHTS of GLP-1 Receptor Inverse Agonists (Inhibition Mode). Further: nearly all actives have a fitted effect of over 55% in size. The following applies: HEK293 GLP-1R CRE-luciferase, luminescence, 24 h, GLP-1R form is constitutively active; series mostly up to 38.3 µM. The gist of the method:
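Seeding at 200 cells/uL, 12 h culture, 24 hr compound treatment, then luciferase reagent and a luminescence read; cells are HEK293 stably expressing a constitutively active GLP-1R plus cAMP-responsive luciferase.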
(In general: In qHTS, concentration-response curves come from the screen itself.)
Take `Cc1cccc(C(=O)N2CCN(S(=O)(=O)N3CCCCC3)CC2)c1`: the Potency entry is “inactive”. For the compound `OCCNc1nc(Nc2ccc(Cl)c(Cl)c2)nc2ccccc12`, the Potency is 3.98 µM (active). Turning to `COC(=O)c1ccc2nc(-c3ccccc3)c(Cc3ccc(OC)cc3C)n2c1`, the Potency entry is “inactive”. As to `CCNC(=O)CCc1nc(-c2ccc(C(C)(C)C)cc2)no1`, the Potency was 7.94 µM (active). `COc1ccc(OC)c(C(=O)NC2CCCc3c2cnn3-c2cc(C)cc(C)c2)c1` (centres undefined): the Potency was 10 µM (active). As to `CN(C)C(=O)c1cccc(-c2cnc3c(NC=O)cc(-c4ccc(C(=O)N5CCOCC5)cc4)cn23)c1`, the Potency result is “inactive”. For the compound `FC(F)Oc1ccccc1C1CC(c2ccc(Br)s2)Nc2ncnn21` (centres undefined), the Potency was 7.94 µM (active). With `Cc1ccc(-c2noc(CCC(=O)Nc3ccccc3N3CCN(C)CC3)n2)cc1`, the Potency was 11.2 µM (active). For `Nc1ncnc2c1ncn2[C@@H]1O[C@H](C(=O)NCC(F)(F)F)[C@@H](O)[C@H]1O`, the Potency entry was “inactive”. The same measure, in the same setting: to `C[C@@H]1CN([C@@H](C)CO)C(=O)c2cc(NS(C)(=O)=O)ccc2O[C@@H](C)CCCCO[C@H]1CN(C)C(=O)Nc1ccc2c(c1)OCO2` belongs “inactive”. Regarding `CCOC(=O)C1=CC[C@@H](c2ccncc2)N(S(=O)(=O)c2ccc(C)cc2)C1`, the Potency entry was “inactive”. With `Cn1nccc1C(=O)N1CCCC(C(=O)c2ccc(Oc3ccccc3)cc2)C1` (centres undefined), the Potency is 3.55 µM (active). For `Cc1cccn2c(=O)c3cc(C(=O)NCC4CCCO4)c(=N)n(Cc4ccc(F)cc4)c3nc12` (centres undefined), the Potency entry was “inactive”. As to `Cc1ccc(S(=O)(=O)NCCC(=O)Nc2cccc(S(N)(=O)=O)c2)cc1C`, the Potency entry was “inactive”.

`O=C(CN1CCCCCC1)Nc1ccc(Br)cc1Br`: the Potency is 10 µM (active). With `CCc1cccc(C)c1NS(=O)(=O)c1ccc(-c2cc(C)no2)s1`, the Potency entry is “inactive”. As for `COc1ccc(N2CCN(C(=O)CCc3nc(-c4ccc(C)cc4)no3)CC2)cc1`, the Potency entry was “inactive”. As to `O=C(CCN1C(=O)/C(=C/c2cccs2)SC1=S)NNC(=O)c1cccc(O)c1`, the activity change, negative = inhibition was -10.3% [at 7.66 µM]. For `N#Cc1ccc(-c2ccc3nccn3c2)cc1`, the Potency entry is “inactive”. Same read-out and setting: for `Brc1ccc(Nc2c3c(nc4ncnn24)CCC3)cc1` the value was “inactive”; for `CCCN(CC(=O)Nc1ccccc1C)C(=O)c1ccc2[nH]c3c(c2c1)CC(C)CC3` (centres undefined), 5.62 µM (active); for `Cc1c(C)n(Cc2ccc(Cl)cc2)c2ccc(C(=O)NCCc3ccc(S(N)(=O)=O)cc3)cc12`, “inactive”. With `O=c1c2cc(Br)ccc2nc(-c2cccc(Cl)c2)n1O`, the Potency result is “inactive”.

Take `Cc1cccc(C)c1NC(=O)C(c1cccc2ccccc12)n1c(=O)c(-c2ccco2)nc2ccccc21` (centres undefined): the Potency entry was “inactive”. For `COc1ccc(-n2nnnc2-c2nc3ccccc3s2)cc1`, the Potency result is “inactive”. `COc1ccc(-c2ccc3c(c2)C2CC3CCN2CCC#N)cc1` (centres undefined): the Potency entry was “inactive”. For the compound `Cc1ccc(NC(=O)c2cccc(S(=O)(=O)N3CCCc4ccccc43)c2)nc1`, the Potency was 7.94 µM (active). With `c1cc(-c2ccc3[nH]ccc3c2)n2ccnc2c1`, the Potency entry was “inactive”.

As to `COC(=O)NC1(C(F)(F)F)NC(=O)N(C2CCCCC2)C1=O` (centres undefined), the Potency entry was “inactive”. Still for that read-out and setting: to `C[C@H](CO)N1C[C@H](C)[C@@H](CN(C)S(=O)(=O)c2ccc(F)cc2)OCc2cnnn2CCCC1=O` belongs “inactive”; to `N=C(N)SCc1cccc2ccccc12`, 10 µM (active). On to `CCCCNC(=O)OC1CC2CC1[C@H]1CCCCN1C2=O` (some centres undefined), for which the Potency result was “inactive”. Same read-out and setting: to `Oc1ccc(Br)cc1/C=N/Nc1ccccn1` belongs 2.82 µM (active); to `CC(C)c1cc(C(=O)O)n[nH]1`, “inactive”. As for `CC1(C(=O)Nc2ccc3c(c2)OCCO3)CN(S(C)(=O)=O)CC(=O)N1Cc1cccc(F)c1` (centres undefined), the Potency result was “inactive”.

For the compound `OCC1OC(n2cnc3c(N4CCCC4)ncnc32)C(O)C1O` (centres undefined), the Potency result is “inactive”. Same read-out and setting: for `CC1=C(C(=O)N2CCOCC2)CC(CC(=O)NCCCN(C)C)C(=O)N1Cc1ccc(C(C)(C)C)cc1` (centres undefined) the value was “inactive”; for `CCOc1ccc(CCN2C(=O)C(=O)N([C@@H](Cc3ccc(O)cc3)CN3CCC[C@H]3CN3C(=O)C(=O)NC[C@@H]3CC(C)C)C[C@@H]2Cc2ccccc2)cc1`, “inactive”; for `CCCNC(=O)C1(C)CCN1C(=O)Cc1ccc(-c2ccccc2)cc1` (centres undefined), “inactive”. Turning to `Cc1cc(Br)cn2c(Cc3ccccc3C(F)(F)F)c(C3CCCCC3)nc12`, the Potency result is “inactive”. The same measure, in the same setting: to `Nc1ncnc2c1ncn2[C@@H]1O[C@H](CNC(=O)[C@H](N)Cc2cccnc2)[C@@H](O)[C@H]1O` belongs “inactive”; to `COc1ccc(CNC(=O)Cn2nnc(-c3ccccc3F)n2)cc1`, “inactive”; to `Cc1ccc(C(=O)Nc2c(-c3ccccc3)[nH][nH]c2=O)cc1`, “inactive”. For `Cc1cccnc1NC(=O)c1cccc(S(=O)(=O)N2CCN(c3ccc(F)cc3)CC2)c1`, the Potency result is “inactive”. Take `CN1c2ccc(C=O)c3c(C=O)ccc(c23)N(C)C1(C)C`: the Potency was 12.6 µM (active). In the case of `O=C1NC[C@H](CCCCN2C[C@H](Cc3ccc(O)cc3)N(CC3CCCCC3)C(=O)C2=O)N(CCc2ccccc2)C1=O`, the Potency result is “inactive”. For the compound `COc1ccccc1C(=O)NC(=S)NC12CC3CC(CC(C3)C1)C2`, the Potency result is “inactive”. With `COc1ccc(NC(=O)C2(C)Cc3c(-c4ccc(C(N)=O)cc4)ccnc3O2)cc1` (centres undefined), the Potency entry is “inactive”. In the case of `O=C(CN1CCN(Cc2ccccc2)CC1)NC(c1ccccc1)c1ccccc1`, the Potency was 10 µM (active).

For the compound `Cc1cccc(C)c1N1CCN(S(=O)(=O)N2CCOCC2)CC1`, the Potency result was “inactive”. Regarding `CCCc1c(C)nc2scc(-c3ccc(Cl)cc3)n2c1=O`, the Potency entry was “inactive”. `CCOc1ccc(NC(=O)c2cn(C3CCCCC3)c(=O)c3c2c2ccccc2n3C)cc1`: the Potency result was “inactive”.

Take `Cc1ccc2nc(CNC(=O)c3ccccc3)[nH]c2c1`: the Potency result is “inactive”. In the case of `O=C(c1nnc(-c2ccc(Cl)cc2)o1)C1CCCC1`, the Potency result is “inactive”. Consider `O=C(CCN1CCCCC1)Nc1ccc(F)c(F)c1`, for which the Potency result was “inactive”. `COc1cc(C=C(OC(C)=O)c2ccc3c(c2)OCO3)cc(OC)c1OC`: the Potency entry is “inactive”.

Turning to `Cc1ccc(-c2cn3cc(C)ccc3n2)cc1`, the activity change, negative = inhibition was -14.4% [at 0.307 µM]. For the compound `Cc1sc2ncnc(SCC(=O)NC3CCS(=O)(=O)C3)c2c1C` (centres undefined), the Potency entry is “inactive”. `CCCNC(=O)C1(C)CCCN(C(=O)c2cccc(OC(C)=O)c2C)C1` (centres undefined): the Potency entry is “inactive”.

Turning to `COC(=O)c1ccc2nc(-c3ccc(F)cc3)c(Cc3ccc(C)cc3)n2c1`, the Potency entry was “inactive”. As for `CCc1ccc(N(CC(=O)NCc2cccnc2)S(=O)(=O)c2ccccc2)cc1`, the Potency result is “inactive”. Take `O=C(COC(=O)CSc1ccccc1)Nc1ccc(F)cc1F`: the Potency entry is “inactive”.

Consider `CC(OC(=O)c1cccc(S(=O)(=O)N2CCOCC2)c1)C(=O)NCC1CCCCC1` (centres undefined), for which the Potency result is “inactive”. Take `CC(=O)Nc1cccc(-c2csc(Nc3cccc(C)n3)n2)c1`: the Potency result is “inactive”.

(Values after PubChem BioAssay AID624417 (National Center for Advancing Translational Sciences (NCATS), 2012).)
